IDE exosite inh = insulin-degrading enzyme (human) exo-site inhibition | purified IDE, FL-6b probe fluorescence polarization; hits give low values | hit rate 6.3% among 17,000 | z-score at 20 µM | AID 1259349;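 active = z-score of -3 or lower, meaning strong loss of probe binding signal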;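 also: His-tagged human IDE residues 42-1019 made in E. coli with 30 nM FL-6b probe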
Active calls of the source: *. This is one part of a sample in which hits are shown more often than they occur.

SMILES	IDE exosite inh
CC(C)NC(=O)Nc1ccc2c(c1)C(=O)N([C@H](C)CO)C[C@@H](C)[C@@H](CN(C)C(=O)C1CCCCC1)OCCCC[C@H](C)O2	2.2
O=C(Nc1ccc(F)cc1)N1CCCCN2[C@H](C1)[C@H](c1ccc(C#Cc3ccccc3)cc1)[C@@H]2CO	2.5
COC(=O)c1ccc(CN2CC(=O)N3[C@H](CO)[C@H](c4ccc(-c5ccccc5F)cc4)[C@@H]3C2)cc1	3.9
O=C(c1cccnc1)N1CC(=O)N2[C@@H](CO)[C@H](c3ccc(/C=C/c4ccccc4)cc3)[C@@H]2C1	-15*
CCS(=O)(=O)N1CC(=O)N2[C@H](CO)[C@@H](c3ccc(C#CCc4ccccc4)cc3)[C@@H]2C1	1.7
CN1c2ccc(Br)cc2[C@H]2[C@H](CCN2C(=O)Cc2ccccc2)[C@H]1CO	2.2
Cc1cccc(-c2ccc([C@H]3[C@H]4CN(C(=O)c5cccnc5)CC(=O)N4[C@H]3CO)cc2)c1	-2.8
COCC#Cc1ccc([C@@H]2[C@@H](CO)N3C(=O)CN(C(=O)CN4CCOCC4)C[C@@H]23)cc1	0.15
CCS(=O)(=O)N1CC(=O)N2[C@H](CO)[C@@H](c3ccc(-c4ccccc4F)cc3)[C@@H]2C1	-11*
O=C(NC1CCCC1)N1CCCCN2[C@@H](CO)[C@H](c3ccc(-c4ccccc4)cc3)[C@@H]2C1	-3*
O=C(Nc1ccccc1F)N1CC(=O)N2[C@H](C1)[C@H](c1ccc(C#CC3CC3)cc1)[C@@H]2CO	-0.16
CCCC#Cc1ccc([C@@H]2[C@H](CO)N3C(=O)CN(C(=O)Nc4cccc(F)c4)C[C@@H]23)cc1	-0.095
O=C(Cc1ccccc1)N1CC(=O)N2[C@H](CO)[C@H](c3ccc(C#CCc4ccccc4)cc3)[C@H]2C1	-4.3*
CNC[C@H]1OCCCC[C@@H](C)Oc2ccc(NC(=O)Nc3ccc(OC)cc3)cc2C(=O)N([C@H](C)CO)C[C@@H]1C	-0.096
Cc1cccc(S(=O)(=O)N2C[C@@H]3N[C@H](C2)C3c2ccc(-c3ccccc3F)cc2)c1 (stereo not given in full)	2.5
CCN1CC(=O)N2[C@H](CO)[C@H](c3ccc(Br)cc3)[C@@H]2C1	0.81
O=C(Nc1ccc(F)cc1)N1CC(=O)N2[C@H](C1)[C@H](c1ccc(-c3cccc(F)c3)cc1)[C@@H]2CO	-1.3
O=C1CCCn2cc(nn2)COCC2CCCN12 (stereo not given)	0.4
O=C(O)C[C@@H]1C[C@@H]2c3cc(NC(=O)Cc4ccncc4)ccc3O[C@@H]2[C@H](CO)O1	0.84
CCCC#Cc1ccc([C@H]2[C@H]3CN(C(=O)c4ccc(F)cc4)CC(=O)N3[C@H]2CO)cc1	-1.1
O=C(C1CCCCC1)N1CC(=O)N2[C@@H](CO)[C@@H](c3ccc(Br)cc3)[C@@H]2C1	1.9
CC(=O)N1CC2(C1)[C@H](c1ccc(-c3cccc(C#N)c3)cc1)[C@H](CO)N2CCC(F)(F)F	1.8
C[C@@H]1CN([C@H](C)CO)C(=O)CCCn2cc(nn2)CO[C@@H]1CN(C)C(=O)NC1CCCCC1	-2
Cc1cccc(-c2ccc([C@@H]3[C@H]4CN(Cc5cncnc5)CCCCN4[C@H]3CO)cc2)c1	-4.7*
CCC(=O)N1CCCCN2[C@H](C1)[C@H](c1ccc(-c3cccc(C(=O)N(C)C)c3)cc1)[C@@H]2CO	2.9
SMILES	IDE exosite inh
Cc1ccccc1-c1ccc([C@@H]2[C@@H](CO)N3C(=O)CN(C(=O)c4ccncc4)C[C@@H]23)cc1	-3.5*
O=C(c1ccc(F)cc1)N1CCCCN2[C@H](C1)[C@H](c1ccc(/C=C/c3ccccc3)cc1)[C@@H]2CO	5.3
CS(=O)(=O)N1[C@@H]2CNC[C@H]1C2c1ccc(-c2ccccc2)cc1 (stereo not given in full)	1.6
COc1ccccc1S(=O)(=O)N1[C@@H]2CNC[C@H]1C2c1ccc(-c2ccncc2)cc1 (stereo not given in full)	0.19
OC[C@H]1[C@@H](c2ccc(C#Cc3cccnc3)cc2)[C@H]2CN(Cc3ccccc3F)CCCCN21	0.14
COc1cccc(S(=O)(=O)N2C[C@@H]3N[C@H](C2)C3c2ccc(-c3ccccc3F)cc2)c1 (stereo not given in full)	0.57
COc1cccc(C#Cc2ccc([C@H]3[C@H]4CN(C(=O)Cc5ccccc5)CC(=O)N4[C@H]3CO)cc2)c1	-1.8
O=C(Nc1cccc(Cl)c1)N1C[C@H]2[C@@H](c3ccccc31)[C@@H](CO)N2Cc1cccnc1	3.3
CCC(=O)N1CCCCN2[C@H](CO)[C@H](c3ccc(-c4ccc(F)cc4)cc3)[C@H]2C1	3.3
O=C(c1cccc(F)c1)N1CC(=O)N2[C@H](C1)[C@H](c1ccc(C#Cc3ccc(F)cc3)cc1)[C@@H]2CO	1.5
CS(=O)(=O)N1CC(=O)N2[C@H](C1)[C@H](c1ccc(C#CCc3ccccc3)cc1)[C@@H]2CO	-3.4*
CC(C)C#Cc1ccc([C@@H]2[C@H](CO)N3CCCCN(C(=O)Nc4ccccc4)C[C@@H]23)cc1	3.2
O=C(CC1CC1)N1CC(=O)N2[C@@H](CO)[C@@H](c3ccc(-c4cccnc4)cc3)[C@@H]2C1	-1.4
O=C(CC1CC1)N1CC(=O)N2[C@H](CO)[C@@H](c3ccc(-c4cccnc4)cc3)[C@@H]2C1	-1.3
CCc1csc(N2[C@@H](C#N)[C@@H](c3ccc(C4=CCCC4)cc3)[C@@H]2CO)n1	2.6
COCC(=O)N1[C@H](C#N)[C@H](c2ccc(C3=CCCCC3)cc2)[C@H]1CO	1.5
CN(C)CC#Cc1ccc([C@H]2[C@H]3CN(C(=O)c4ccccc4)CC(=O)N3[C@H]2CO)cc1	1.7
CN(C)CC#Cc1ccc([C@H]2[C@@H](CO)N3CCCCN(C(=O)CN(C)C)C[C@H]23)cc1	4
CC(C)(O)C#Cc1ccc([C@H]2[C@@H](CO)N3CCCCN(C(=O)c4cccnc4)C[C@H]23)cc1	2
COCC(=O)N1CCCCN2[C@@H](CO)[C@H](c3ccc(C#Cc4cccnc4)cc3)[C@@H]2C1	-6.3*
O=C(Nc1ccc2c(c1)[C@@H]1C[C@H](CC(=O)N3CCCCC3)O[C@@H](CO)[C@@H]1O2)NC1CCCCC1	0.42
CCC(=O)N1CCCCN2[C@H](C1)[C@H](c1ccc(C#Cc3cccnc3)cc1)[C@@H]2CO	-3.5*
COc1cccc(C#Cc2ccc([C@@H]3[C@H](CO)N4C(=O)CN(C(=O)c5ccncc5)C[C@@H]34)cc2)c1	-5.1*
O=C(C1CCOCC1)N1CC(=O)N2[C@H](CO)[C@H](c3ccc(-c4ccccc4F)cc3)[C@H]2C1	-7.6*
COc1ccc(C#Cc2ccc([C@@H]3[C@@H](CO)N4CCCCN(C(=O)Nc5ccccc5F)C[C@H]34)cc2)cc1	1.8
SMILES	IDE exosite inh
COc1ccc2c3c([nH]c2c1)[C@@H](CO)N(Cc1ccccc1)CC31CN(C(=O)c2ccccn2)C1	-2.1
CCCC#Cc1ccc([C@H]2[C@H](CO)N3C(=O)CN(C(=O)c4ccccn4)C[C@@H]23)cc1	1.1
CCS(=O)(=O)N1CC(=O)N2[C@@H](CO)[C@H](c3ccc(-c4ccccc4C)cc3)[C@@H]2C1	-5.8*
O=C(c1cnccn1)N1CC(=O)N2[C@H](CO)[C@H](c3ccc(-c4ccccc4)cc3)[C@@H]2C1	2.8
CCCNC(=O)N1CC(=O)N2[C@H](CO)[C@H](c3ccc(C#Cc4cccc(F)c4)cc3)[C@H]2C1	0.55
CC(C)C#Cc1ccc([C@H]2[C@H]3CN(S(=O)(=O)c4ccccc4)CC(=O)N3[C@H]2CO)cc1	-0.73

Screens deposited in PubChem by Broad Institute.
